Assay results: PubChem BioAssay (NCATS)
Values joined by “and” are separate entries in the source; they are usually repeats but may differ in a detail not shown here. Identical values can stand only once. A number with no mark means an inactive call. Results filed as inconclusive are left out. Active and inactive are the calls of the source. Unless noted, the call rests on the fitted dose curve.

molecular target: Alpha-galactosidase A (Homo sapiens) (UniProt P06280); assay: Counterscreen for Glucocerebrosidase Inhibitors: qHTS Assay for Human alpha-Galactosidase at pH 4.5 (AID 992; active means well fitted curve in the direction sought with a large enough effect; an effect the other way counts as inactive or inconclusive; further: 0% is about no effect); details: purified enzyme, fluorogenic substrate; series mostly up to 76.9 µM; activity change, negative = inhibition: at the top concentration
Outline: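 Fluorogenic 1536-well qHTS at pH 4.5 (citrate, Tween-20): 2 nM enzyme, 80 uM 4-MU-alpha-galactoside, 20 min room temperature, NaOH/glycine stop. Titration 0.7 nM to 77 uM, data normalized to no-enzyme and full-activity controls, Hill-fitted AC50.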

Alpha-galactosidase A (Homo sapiens), sequence (P06280 whole entry, looked up): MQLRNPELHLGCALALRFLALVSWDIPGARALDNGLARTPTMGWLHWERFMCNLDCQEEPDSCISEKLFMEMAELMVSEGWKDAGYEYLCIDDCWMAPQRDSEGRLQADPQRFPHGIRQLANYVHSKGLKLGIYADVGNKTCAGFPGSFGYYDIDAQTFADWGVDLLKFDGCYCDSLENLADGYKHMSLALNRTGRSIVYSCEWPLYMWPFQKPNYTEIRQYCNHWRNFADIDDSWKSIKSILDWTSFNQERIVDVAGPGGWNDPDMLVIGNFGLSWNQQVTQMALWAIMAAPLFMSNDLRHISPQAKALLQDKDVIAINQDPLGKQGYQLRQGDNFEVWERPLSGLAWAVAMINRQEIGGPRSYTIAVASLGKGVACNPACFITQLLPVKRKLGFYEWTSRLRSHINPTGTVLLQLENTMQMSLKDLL

Structure (SMILES)	outcome	activity change, negative = inhibition
CC(C)NC[C@@H](O)COc1cccc2ccccc12	inactive	
C[N+]1(CCCCC[N+]2(C)CCCC2)CCCC1		-0.303%
CNCCC=C1c2ccccc2CCc2ccccc21		-2.79%

molecular target: alpha-glucosidase (Oryza sativa, rice) (UniProt Q653V4); assay: Counterscreen for Glucocerebrosidase Inhibitors: qHTS Assay for Rice alpha-Glucosidase at pH 5.0 (AID 997; active means well fitted curve in the direction sought with a large enough effect; an effect the other way counts as inactive or inconclusive;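 further: 0% = full activity with enzyme and -100% = basal without enzyme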); details: rice alpha-glucosidase enzyme activity; series mostly up to 76.9 µM; activity change, negative = inhibition: at the top concentration
Outline: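 Endpoint fluorogenic assay at pH 5.0: compounds (0.7 nM to 77 uM) titrated against 4 nM rice enzyme and 400 uM 4-MU-alpha-glucoside for 20 min at room temperature; NaOH/glycine stop, read ex 365/em 440 nm, Hill-fitted AC50.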

Structure (SMILES)	outcome	activity change, negative = inhibition
CC(C)NC[C@@H](O)COc1cccc2ccccc12	inactive	
C[N+]1(CCCCC[N+]2(C)CCCC2)CCCC1		-2.26%
CNCCC=C1c2ccccc2CCc2ccccc21		-2%

test system: not listed separately; assay: qHTS Assay for Lipid Storage Modulators (AID 1519); details: Drosophila S3 cells, BODIPY lipid droplet/cell ratio, laser cytometry; at 25.7 µM (top of the series); cells loaded with oleic acid; further: on the % scale 0 is the no-effect control and ±100 the full control effect
Outline: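 Cells seeded at 5,000 per well were treated with compounds over a concentration series and loaded with oleic acid (400 uM, as added). Lipid droplet fluorescence (488 nm excitation, 500-530 nm channel) was read by laser-scanning cytometry and normalized to 20 uM Triacsin C.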

Structure (SMILES)	activity change, negative = inhibition
CCCCOc1cc(C(=O)NCCN(CC)CC)c2ccccc2n1	-1.17%
CN(C(=O)CN(CCO)CC(=O)N(C)C(C)(C)Cc1ccccc1)C(C)(C)Cc1ccccc1	-12.5%
COc1ccc(CCN2CCC(Nc3nc4ccccc4n3Cc3ccc(F)cc3)CC2)cc1	-7.48%
CCN(CC)C(=O)N1CCN(C)CC1	-0.935%
OC(CCN1CCCCC1)(c1ccccc1)c1ccccc1	-4.82%
CCOC(=O)n1ccn(C)c1=S	-1.84%
CC(=O)c1ccc2c(c1)N(CCCN1CCC(CCO)CC1)c1ccccc1S2	-1.72%
CN1CCN(CCCN2c3ccccc3Sc3ccc(S(=O)(=O)N(C)C)cc32)CC1	-2.96%
CC(C)NC[C@@H](O)COc1cccc2ccccc12	-1.02% and 0.265% and -0.0202%
CN(C)CC/C=C1\c2ccccc2Sc2ccc(Cl)cc21	-2%
CN1CCN(C(c2ccccc2)c2ccccc2)CC1	-2.7%
Cc1cc(=O)n(-c2ccccc2)n1C	1.11%
CC(C)(Oc1ccc(Cl)cc1)C(=O)O	-1.74%
C[N+]1(CCCCC[N+]2(C)CCCC2)CCCC1	-1.41%
O=C1c2ccccc2C(=O)C1c1ccccc1	-0.708%
Oc1c(I)cc(Cl)c2cccnc12	-3.26%
CC(C)(C(=O)c1cccnc1)c1cccnc1	-6.04%
CCN(CCCc1ccccc1)CCCc1ccccc1	-2.55%
CNCCC=C1c2ccccc2CCc2ccccc21	-2%
Nc1nc2ncc(CNc3ccc(C(=O)N[C@@H](CCC(=O)O)C(=O)O)cc3)nc2c(=O)[nH]1	-2.19%
C=C(CC)C(=O)c1ccc(OCC(=O)O)c(Cl)c1Cl	-7.65%
